24 compounds from PubChem BioAssay (NCATS) can be followed below.

Inconclusive results are not listed. The source made the active and inactive calls. Unless noted, calls come from the whole dose curve; as a rule, active = well fitted curve in the direction sought with a large enough effect; inconclusive = small, poorly fitted or top-dose-only effect, or another doubt; inactive = no such curve, though single readings can be large; an effect the other way counts as inactive or inconclusive.

Assay [1] deals with ATP-dependent DNA helicase Q1 (Homo sapiens) (UniProt P46063). In words: qHTS Validation Assay for Inhibitors of RecQ-Like Dna Helicase 1 (RECQ1) (AID 2353). The method in brief:
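50 nM RECQ1T1 preincubated 15 min with compound in Tris pH 8.0 buffer with MgCl2, DTT, Tween-20 and 2.5 ug/ml poly(dI-dC); started with 200 nM TAMRA/BHQ-2 forked duplex and 2 mM ATP. Unwinding read as fluorescence (525/598 nm), two reads 2 h apart.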
In general terms: qHTS replaces the single test concentration by a dilution series.

Assay [2] can be described thus: Cytometric Cell-Based qHTS for Inhibitors of the mTORC1 Signaling Pathway in MEF (Tsc2-/-, p53-/-) Cells (AID 2660).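 Note: percent of cells above a phospho-rpS6 to PI ratio cutoff in each well; series mostly up to about 38 µM.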 The method in brief:
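Tsc2-/-, p53-/- MEFs (empty vector) exposed to compound 24 h at 37 C, fixed, stained with Alexa-488 anti-phospho-rpS6 Ser235/236 and propidium iodide. Acumen laser scanning; phospho-S6/PI ratio thresholded against 7.5 nM rapamycin, reported as % positive cells.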

A short description of assay [3]: High Content Imaging Cell-Based qHTS for Inhibitors of the mTORC1 Signaling Pathway in MEF (Tsc2-/-, p53-/-) Cells (AID 2666).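 Note: percent of cells scored positive for phospho-rpS6 Ser235/236 immunostaining by imaging.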 Note: potency is the fitted concentration of half-maximal effect. The method, boiled down: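 Read-out: % positive cells per well, with thresholds from highest- and lowest-signal wells, based on phospho-rpS6 (Ser235/236) intensity normalized to Hoechst nuclear stain. Cells: Tsc2-/-, p53-/- MEFs carrying empty vector; compound 24 hrs, 37 degree Celsius.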

Assay [4] is described as follows: High Content Imaging Cell-Based qHTS for Inhibitors of the mTORC1 Signaling Pathway in MEF Cells (AID 2667). Note: potency is the fitted concentration of half-maximal effect. The method in brief:
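MEF (Tsc2-/-, p53-/-, WT Tsc2 re-expressed); cpd 24 h, 37 °C; PFA fix; Alexa-488 anti-p-rpS6 Ser235/236, PI, Hoechst; IN Cell imaging; Hoechst/Alexa-488 intensity ratio; % active cells, thresholds set from rapamycin and DMSO wells.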

A short description of assay [5]: Cytometry Cell-Based qHTS for Inhibitors of the mTORC1 Signaling Pathway in MEF cells (AID 2668).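 Note: Tsc2-/- p53-/- mouse embryonic fibroblasts stably re-expressing wild-type Tsc2; percent cells positive for phospho-rpS6 Ser235/236 relative to propidium iodide stain; series mostly up to about 38 µM.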 The method in brief: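 Phospho-rpS6 (Ser235/236) immunofluorescence over PI signal, scored as % positive cells using thresholds from 7.5 nM rapamycin and DMSO wells, after 24 h compound exposure of WT-Tsc2-rescued Tsc2-/-, p53-/- MEFs. PI cell count recorded for viability.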

Assay [6] in a line: Validation screen for small molecules that induce DNA re-replication in MCF 10A normal breast cells (AID 463097). Note: nearly all actives have a fitted effect of over 60% in size. Note: potency is the fitted concentration of half-maximal effect. The method in brief:
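Read-out is Hoechst total nuclear intensity by fluorescence scanning imager, flagging increased high-DNA-content nuclei. Compounds were incubated with MCF 10A cells for 48 hr (37 C, 5% CO2) before 40 min staining.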

The target of assay [7] is Ubiquitin carboxyl-terminal hydrolase 2 (Homo sapiens) (UniProt O75604). Kind of assay: qHTS Validation Assay for Inhibitors of Ubiquitin-specific Protease USP2a Using CHOP2 as the Reporter (AID 463106). The method, boiled down: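 USP2 core (10nM final) was preincubated with compound for 30min at RT in 20mM Tris-HCl pH 8.0, 2mM CaCl2, 2mM beta-mercaptoethanol, 0.05% CHAPS. Ub-CHOP2 and reporter substrate (25nM each) were added, and fluorescence (Ex 485/Em 531nm) was read after 60min.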
Ubiquitin carboxyl-terminal hydrolase 2 (Homo sapiens), sequence (O75604 whole entry, looked up): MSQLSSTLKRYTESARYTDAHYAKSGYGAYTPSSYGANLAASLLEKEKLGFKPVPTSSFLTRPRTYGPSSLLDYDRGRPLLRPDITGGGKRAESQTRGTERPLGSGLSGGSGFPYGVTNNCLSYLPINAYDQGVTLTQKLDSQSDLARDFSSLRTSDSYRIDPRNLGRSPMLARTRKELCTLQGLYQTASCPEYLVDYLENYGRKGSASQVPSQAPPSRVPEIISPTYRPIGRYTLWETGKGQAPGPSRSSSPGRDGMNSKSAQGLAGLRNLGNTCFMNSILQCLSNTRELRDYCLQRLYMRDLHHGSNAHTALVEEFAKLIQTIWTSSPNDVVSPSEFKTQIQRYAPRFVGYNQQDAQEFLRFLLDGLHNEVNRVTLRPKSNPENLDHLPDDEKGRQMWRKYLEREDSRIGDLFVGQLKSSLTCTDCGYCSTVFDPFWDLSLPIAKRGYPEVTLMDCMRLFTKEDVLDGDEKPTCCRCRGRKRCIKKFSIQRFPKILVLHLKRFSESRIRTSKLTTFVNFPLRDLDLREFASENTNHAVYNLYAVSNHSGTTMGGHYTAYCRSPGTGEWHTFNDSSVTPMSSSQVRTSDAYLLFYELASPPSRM

In assay [8] the target is DNA polymerase III PolC-type (Bacillus subtilis (strain 168)) (UniProt P13267). Kind of assay: qHTS Validation Assay for the Inhibitors of DNA Replication in Gram-Positive Bacteria (AID 485295).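 Note: reconstituted holoenzyme with PolC plus beta clamp SSB and primase; PicoGreen fluorescence of double-stranded DNA made on primed circular M13 template; series mostly up to about 57 µM.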 The method, boiled down:
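Double-stranded DNA product detected by PicoGreen fluorescence after EDTA quench. Compound incubated with B. subtilis holoenzyme (PolC, beta subunit, SSB, primase) before substrate addition; primed replication of M13Gori with dNTPs and NTPs at room temperature; DMSO defines 0% inhibition.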

Assay [9] addresses Tumor susceptibility gene 101 protein (Homo sapiens) (UniProt Q99816). Kind of assay: qHTS Validation Assay for Iinhibitors of HIV-1 Budding by Blocking the Interaction of PTAP/TSG101 (AID 485342; calls by dose curve). The method in brief:
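Fluorescence polarization of 50 nM FITC-PTAP peptide bound to 10 uM Tsg101 binding domain was read after 20 min room-temperature incubation with compounds, in 10 mM HEPES pH 7.5, 0.15 M NaCl, 0.01% Tween 20.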

Assay [10] deals with RecQ-like DNA helicase BLM (Homo sapiens) (UniProt P54132). In words: qHTS Validation Assay for Inhibitors of Bloom's syndrome helicase (BLM) (AID 2364). The method in brief:
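BLM 50 nM in 25 mM Tris-HCl pH 8.0, 5 mM NaCl, 2 mM MgCl2, 1 mM DTT, 0.01% Tween-20, 2.5 ug/ml poly(dI-dC); 15 min cpd preinc, RT. Start: 200 nM forked DNA + 2 mM ATP (final). TAMRA read, 2 reads 2 h apart.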

DNA polymerase III PolC-type (Bacillus subtilis (strain 168)), sequence (P13267 whole entry, looked up): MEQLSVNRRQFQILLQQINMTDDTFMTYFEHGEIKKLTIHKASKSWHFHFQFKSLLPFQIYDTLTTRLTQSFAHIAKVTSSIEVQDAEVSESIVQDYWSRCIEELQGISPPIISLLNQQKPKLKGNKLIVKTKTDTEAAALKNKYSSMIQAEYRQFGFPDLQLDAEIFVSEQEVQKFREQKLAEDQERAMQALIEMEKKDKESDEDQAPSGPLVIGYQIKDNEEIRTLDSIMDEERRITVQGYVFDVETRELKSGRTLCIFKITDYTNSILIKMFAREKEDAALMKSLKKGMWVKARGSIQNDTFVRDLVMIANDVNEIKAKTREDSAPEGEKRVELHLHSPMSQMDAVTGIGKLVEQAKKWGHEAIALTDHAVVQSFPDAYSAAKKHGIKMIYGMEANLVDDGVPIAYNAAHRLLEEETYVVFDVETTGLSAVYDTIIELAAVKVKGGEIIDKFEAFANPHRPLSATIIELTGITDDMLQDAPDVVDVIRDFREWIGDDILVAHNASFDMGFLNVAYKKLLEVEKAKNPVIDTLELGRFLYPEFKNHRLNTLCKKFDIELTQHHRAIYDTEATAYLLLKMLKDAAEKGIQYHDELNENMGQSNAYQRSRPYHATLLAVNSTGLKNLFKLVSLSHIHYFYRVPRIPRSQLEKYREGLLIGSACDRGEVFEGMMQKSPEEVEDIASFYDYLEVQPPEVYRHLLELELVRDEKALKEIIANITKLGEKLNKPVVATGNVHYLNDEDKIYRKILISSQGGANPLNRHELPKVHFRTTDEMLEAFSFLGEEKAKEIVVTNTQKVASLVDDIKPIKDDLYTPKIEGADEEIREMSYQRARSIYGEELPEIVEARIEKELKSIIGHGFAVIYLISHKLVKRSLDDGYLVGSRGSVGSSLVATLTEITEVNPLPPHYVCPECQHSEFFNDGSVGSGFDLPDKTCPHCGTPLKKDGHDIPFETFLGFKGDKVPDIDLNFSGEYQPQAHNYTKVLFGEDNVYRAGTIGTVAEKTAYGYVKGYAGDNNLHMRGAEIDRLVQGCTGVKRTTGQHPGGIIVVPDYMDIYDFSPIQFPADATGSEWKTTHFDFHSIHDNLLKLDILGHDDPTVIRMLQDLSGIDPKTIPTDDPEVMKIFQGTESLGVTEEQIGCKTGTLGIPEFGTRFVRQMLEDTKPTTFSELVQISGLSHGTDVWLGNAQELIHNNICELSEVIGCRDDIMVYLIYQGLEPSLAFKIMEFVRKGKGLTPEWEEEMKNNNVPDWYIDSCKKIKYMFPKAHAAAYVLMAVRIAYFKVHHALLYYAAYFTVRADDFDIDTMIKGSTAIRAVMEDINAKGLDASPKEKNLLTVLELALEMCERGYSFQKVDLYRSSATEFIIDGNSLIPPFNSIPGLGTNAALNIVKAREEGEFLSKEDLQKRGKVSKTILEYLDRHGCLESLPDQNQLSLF
ATP-dependent DNA helicase Q1 (Homo sapiens), sequence (P46063 whole entry, looked up): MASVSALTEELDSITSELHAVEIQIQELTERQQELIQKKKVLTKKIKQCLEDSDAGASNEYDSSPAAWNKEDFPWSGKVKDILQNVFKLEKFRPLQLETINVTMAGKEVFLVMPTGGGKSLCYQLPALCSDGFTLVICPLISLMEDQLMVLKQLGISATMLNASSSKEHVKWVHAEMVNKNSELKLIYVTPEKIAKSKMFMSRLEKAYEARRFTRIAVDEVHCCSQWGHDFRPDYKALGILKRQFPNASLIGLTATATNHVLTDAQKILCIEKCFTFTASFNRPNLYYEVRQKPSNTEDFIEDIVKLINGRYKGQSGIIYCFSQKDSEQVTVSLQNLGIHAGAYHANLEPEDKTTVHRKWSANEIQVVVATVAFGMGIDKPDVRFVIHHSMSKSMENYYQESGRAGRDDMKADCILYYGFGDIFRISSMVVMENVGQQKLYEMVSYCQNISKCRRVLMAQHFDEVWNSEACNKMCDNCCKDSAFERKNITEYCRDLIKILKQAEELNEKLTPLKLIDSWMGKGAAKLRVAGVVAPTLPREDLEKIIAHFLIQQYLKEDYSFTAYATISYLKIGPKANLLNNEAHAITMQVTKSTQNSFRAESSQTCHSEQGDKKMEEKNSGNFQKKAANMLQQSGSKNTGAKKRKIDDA
RecQ-like DNA helicase BLM (Homo sapiens), sequence (P54132 whole entry, looked up): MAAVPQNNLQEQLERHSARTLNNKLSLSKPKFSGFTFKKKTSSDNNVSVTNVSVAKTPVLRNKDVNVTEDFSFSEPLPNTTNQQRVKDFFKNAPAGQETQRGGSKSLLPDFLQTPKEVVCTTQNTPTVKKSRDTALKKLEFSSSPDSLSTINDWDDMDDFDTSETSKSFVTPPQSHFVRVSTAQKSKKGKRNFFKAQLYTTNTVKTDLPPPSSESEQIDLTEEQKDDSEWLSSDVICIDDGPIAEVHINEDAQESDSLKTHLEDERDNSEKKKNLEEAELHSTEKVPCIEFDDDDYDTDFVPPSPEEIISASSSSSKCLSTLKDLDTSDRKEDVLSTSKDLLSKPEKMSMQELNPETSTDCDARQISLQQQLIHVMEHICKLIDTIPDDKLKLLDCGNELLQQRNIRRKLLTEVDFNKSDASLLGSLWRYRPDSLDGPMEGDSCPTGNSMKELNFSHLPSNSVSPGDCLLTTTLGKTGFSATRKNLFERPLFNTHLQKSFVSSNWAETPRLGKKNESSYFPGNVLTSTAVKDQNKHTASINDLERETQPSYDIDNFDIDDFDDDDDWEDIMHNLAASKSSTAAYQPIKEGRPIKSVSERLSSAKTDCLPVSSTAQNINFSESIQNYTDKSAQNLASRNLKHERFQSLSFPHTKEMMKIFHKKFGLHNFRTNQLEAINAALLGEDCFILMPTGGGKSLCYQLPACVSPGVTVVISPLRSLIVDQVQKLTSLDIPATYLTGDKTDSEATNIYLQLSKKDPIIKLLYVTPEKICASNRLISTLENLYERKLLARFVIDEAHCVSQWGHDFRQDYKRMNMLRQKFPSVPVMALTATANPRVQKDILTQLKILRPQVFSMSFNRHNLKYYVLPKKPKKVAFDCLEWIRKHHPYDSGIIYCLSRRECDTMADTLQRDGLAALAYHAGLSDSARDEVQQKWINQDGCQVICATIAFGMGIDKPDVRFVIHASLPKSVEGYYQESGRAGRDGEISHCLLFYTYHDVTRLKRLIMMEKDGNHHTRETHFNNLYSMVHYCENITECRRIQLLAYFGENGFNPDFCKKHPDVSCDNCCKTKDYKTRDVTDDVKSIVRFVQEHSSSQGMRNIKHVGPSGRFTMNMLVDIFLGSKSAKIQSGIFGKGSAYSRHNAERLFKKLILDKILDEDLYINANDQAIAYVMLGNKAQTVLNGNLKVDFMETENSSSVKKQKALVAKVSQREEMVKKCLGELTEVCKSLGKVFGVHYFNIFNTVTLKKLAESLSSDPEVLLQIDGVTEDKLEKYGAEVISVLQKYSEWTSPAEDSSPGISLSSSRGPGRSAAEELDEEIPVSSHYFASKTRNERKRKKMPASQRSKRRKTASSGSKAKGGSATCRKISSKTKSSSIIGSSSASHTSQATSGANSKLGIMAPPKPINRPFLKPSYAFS
Tumor susceptibility gene 101 protein (Homo sapiens), sequence (Q99816 whole entry, looked up, the tested form may be a part): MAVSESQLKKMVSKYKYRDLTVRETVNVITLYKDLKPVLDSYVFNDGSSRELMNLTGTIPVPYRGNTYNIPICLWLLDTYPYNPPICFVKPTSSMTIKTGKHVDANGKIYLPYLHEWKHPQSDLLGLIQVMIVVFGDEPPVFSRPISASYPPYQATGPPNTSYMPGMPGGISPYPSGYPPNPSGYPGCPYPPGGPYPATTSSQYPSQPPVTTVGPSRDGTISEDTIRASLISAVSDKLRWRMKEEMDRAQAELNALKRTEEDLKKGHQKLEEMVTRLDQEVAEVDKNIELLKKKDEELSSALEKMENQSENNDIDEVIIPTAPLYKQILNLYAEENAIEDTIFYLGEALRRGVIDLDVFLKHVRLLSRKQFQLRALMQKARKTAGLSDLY

As to `NC12CC3CC(CC(C3)C1)C2`, the Potency entry in assay [1], in assay [3], in assay [4], in assay [5], in [6] and in assay [7] was “inactive” in each case. The Potency result in assay [8] is “inactive”. Also, the call in assay [2] and in [9] was inactive.
`Cc1cc(C(C)(C)C)c(O)c(C)c1CC1=NCCN1`: the Potency result in assay [1], in [3], in assay [4], in assay [5], in [6] and in [7] was “inactive” throughout. Further, the Potency entry in [8] is “inactive”. Also, the outcome in assay [2] and in assay [9] was inactive.
For the compound `COc1cc2nc(N3CCN(C(=O)c4ccco4)CC3)nc(N)c2cc1OC`, the Potency result in assay [1], in [10] and in assay [3] was “inactive” in each case. For the same compound, the result in assay [2] and in assay [9] was inactive. Besides, the Potency in [6] is 15.8 µM (active).
In the case of `CN(C)c1nc(N(C)C)nc(N(C)C)n1`, the Potency result in [1], in assay [3], in assay [4], in assay [5], in assay [6] and in assay [7] was “inactive” throughout. The result in assay [2] and in assay [9] was inactive.
For `Nc1nnc(-c2cccc(Cl)c2Cl)c(N)n1`, the Potency result in [1], in assay [3], in [4], in assay [5], in assay [6] and in [7] was “inactive” each time. The Potency result in assay [8] was “inactive”. Further, the result in assay [2] and in [9] was inactive.
`CN1CCN(C2=Nc3cc(Cl)ccc3Nc3ccccc32)CC1`: the Potency result in [1], in assay [3], in [4], in assay [5], in assay [6] and in [7] was “inactive” in each case. Besides, the compound was classed as inactive in assay [2] and in assay [9].
`CS(=O)(=O)Nc1ccc([N+](=O)[O-])cc1Oc1ccccc1`: the Potency result in assay [1], in [3], in assay [4], in assay [5], in assay [6] and in assay [7] was “inactive” each time. Moreover, the result in assay [2] and in [9] was inactive.
Consider `NCCc1cnc[nH]1`, for which the Potency result in assay [1], in assay [3], in assay [4], in [5], in [6] and in assay [7] was “inactive” in each case. For the same compound, the result in assay [2] and in assay [9] was inactive.
For `CCOC(=O)c1ncn2c1CN(C)C(=O)c1cc(F)ccc1-2`, the Potency entry in [1], in [3], in assay [4], in [5], in assay [6] and in assay [7] was “inactive” throughout. Moreover, the Potency result in assay [8] is “inactive”. Further, the outcome in assay [2] and in assay [9] was inactive.
With `CN1CCN(CCCN2c3ccccc3Sc3ccc(Cl)cc32)CC1`, the Potency entry in assay [1], in assay [10], in [7] and in assay [8] was “inactive” in each case. The compound was called inactive in [9].
For the compound `Cc1cc(C(C)(C)C)cc(C)c1CC1=NCCN1`, the Potency entry in assay [1], in [3], in assay [4], in [5], in assay [6] and in assay [7] was “inactive” in each case. The compound was classed as inactive in [2] and in assay [9].
As for `COc1ccc(C2CNC(=O)C2)cc1OC1CCCC1` (stereo not drawn), the Potency entry in assay [1], in assay [3], in assay [4], in [5], in assay [6] and in [7] was “inactive” in each case. Also, the compound was classed as inactive in [2] and in assay [9].
For the compound `CC(C)NCC(O)COc1ccc(CCOCC2CC2)cc1` (stereo not drawn), the Potency entry in [1], in [3], in [4], in assay [5], in assay [6] and in assay [7] was “inactive” throughout. For the same compound, the call in assay [2] and in [9] was inactive.
Consider `COc1ccccc1OCC(O)CN1CCN(CC(=O)Nc2c(C)cccc2C)CC1` (stereo not drawn), for which the Potency result in assay [1], in assay [3], in assay [4], in assay [5], in [6] and in assay [7] was “inactive” each time. In addition, the compound was classed as inactive in assay [2] and in assay [9].
For `CN(C)CCCN1c2ccccc2CCc2ccc(Cl)cc21`, the Potency result in [1], in assay [10], in [3], in [6], in [7] and in assay [8] was “inactive” each time. In addition, the compound was classed as inactive in [2] and in assay [9].
Consider `Cc1cnc(C(=O)NCCc2ccc(S(=O)(=O)NC(=O)NC3CCCCC3)cc2)cn1`, for which the Potency result in assay [1], in [3], in [4], in [5], in assay [6] and in assay [7] was “inactive” in each case. For the same compound, the result in assay [2] and in assay [9] was inactive.
Regarding `CN(Cc1cnc2nc(N)nc(N)c2n1)c1ccc(C(=O)N[C@@H](CCC(=O)O)C(=O)O)cc1`, the Potency result in assay [1], in assay [3], in [4], in assay [5], in assay [6] and in assay [7] was “inactive” throughout. Also, the outcome in assay [2] and in assay [9] was inactive.
Regarding `Cn1ccc2cc3c(cc21)CCN3C(=O)Nc1cccnc1`, the Potency result in assay [1], in [3], in assay [4], in assay [5], in [6] and in assay [7] was “inactive” each time. For the same compound, the Potency result in assay [8] was “inactive”. Moreover, the call in assay [2] and in assay [9] was inactive.
On to `Fc1ccc([C@@H]2CCNC[C@H]2COc2ccc3c(c2)OCO3)cc1`, for which the Potency result in [1], in assay [10], in [6], in assay [7] and in [8] was “inactive” in each case. The Potency in assay [3] is 2.93 µM (active). Also, the call in assay [9] was inactive.
`N[C@@H](Cc1c[nH]c2ccc(O)cc12)C(=O)O`: the Potency entry in [1], in assay [3], in assay [6], in assay [7] and in assay [8] was “inactive” each time. Besides, the outcome in assay [2] and in assay [9] was inactive.
For `C[C@](N)(Cc1ccc(O)c(O)c1)C(=O)O`, the Potency result in assay [1], in assay [6] and in [7] was “inactive” each time. The compound was classed as inactive in assay [9].
Consider `CN1C2CCC1CC(OC(=O)C(CO)c1ccccc1)C2` (stereo not drawn), for which the Potency entry in assay [1], in [3], in assay [4], in assay [5] and in assay [6] was “inactive” throughout. The call in assay [2] and in assay [9] was inactive.
With `COc1ccc2[nH]cc(CCNC(C)=O)c2c1`, the Potency entry in [1], in assay [3], in assay [4], in assay [5], in [6] and in [7] was “inactive” throughout. The compound was called inactive in assay [2] and in [9].
As for `CC#C[C@]1(O)CC[C@H]2[C@@H]3CCC4=CC(=O)CCC4=C3[C@@H](c3ccc(N(C)C)cc3)C[C@@]21C`, the call in assay [2] and in [9] was inactive. Moreover, the Potency entry in [3], in [7] and in assay [8] was “inactive” in each case. For the same compound, the Potency in [4] is 11.7 µM (active).
